Test results taken from ChEMBL document CHEMBL1961873, “Compounds: GSK PKIS; Assays: Nanosyn kinase panel” (2012).
Several values for one entry are separate records, joined by “and”; a condition that tells them apart may be missing. Equal entries are not always repeated.

Tests used:
[1] = target: T1, 3-phosphoinositide-dependent protein kinase 1 (Homo sapiens) (UniProt O15530); conditions: at 0.1 µM;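 note: values are mean inhibition of PDK1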
T1 sequence (whole entry): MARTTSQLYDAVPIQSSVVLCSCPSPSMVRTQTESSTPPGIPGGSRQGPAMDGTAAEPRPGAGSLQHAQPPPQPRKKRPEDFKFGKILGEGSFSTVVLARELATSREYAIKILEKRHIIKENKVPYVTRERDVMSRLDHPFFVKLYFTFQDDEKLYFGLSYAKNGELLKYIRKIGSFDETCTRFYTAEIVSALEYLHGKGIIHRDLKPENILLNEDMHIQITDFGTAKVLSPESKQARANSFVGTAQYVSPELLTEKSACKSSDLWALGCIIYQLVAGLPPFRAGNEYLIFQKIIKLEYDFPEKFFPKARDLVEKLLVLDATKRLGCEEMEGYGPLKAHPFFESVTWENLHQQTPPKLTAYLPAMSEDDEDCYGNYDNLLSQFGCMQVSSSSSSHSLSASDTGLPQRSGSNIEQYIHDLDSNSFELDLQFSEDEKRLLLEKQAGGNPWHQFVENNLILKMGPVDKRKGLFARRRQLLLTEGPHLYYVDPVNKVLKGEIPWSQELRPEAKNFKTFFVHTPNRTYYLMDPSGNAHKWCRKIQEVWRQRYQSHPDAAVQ

[2] = target: cAMP-dependent protein kinase catalytic subunit alpha (Homo sapiens) (UniProt P17612); conditions: at 0.1 µM
[3] = target: cAMP-dependent protein kinase catalytic subunit alpha (Homo sapiens) (UniProt P17612); conditions: at 1 µM
[4] = target: Protein kinase C alpha type (Homo sapiens) (UniProt P17252); conditions: at 0.1 µM
[5] = target: Protein kinase C alpha type (Homo sapiens) (UniProt P17252); conditions: at 1 µM
[6] = target: Protein kinase C beta type (Homo sapiens) (UniProt P05771); conditions: at 0.1 µM
Sequence of Protein kinase C beta type (Homo sapiens) (P05771 2-671 limits assumed): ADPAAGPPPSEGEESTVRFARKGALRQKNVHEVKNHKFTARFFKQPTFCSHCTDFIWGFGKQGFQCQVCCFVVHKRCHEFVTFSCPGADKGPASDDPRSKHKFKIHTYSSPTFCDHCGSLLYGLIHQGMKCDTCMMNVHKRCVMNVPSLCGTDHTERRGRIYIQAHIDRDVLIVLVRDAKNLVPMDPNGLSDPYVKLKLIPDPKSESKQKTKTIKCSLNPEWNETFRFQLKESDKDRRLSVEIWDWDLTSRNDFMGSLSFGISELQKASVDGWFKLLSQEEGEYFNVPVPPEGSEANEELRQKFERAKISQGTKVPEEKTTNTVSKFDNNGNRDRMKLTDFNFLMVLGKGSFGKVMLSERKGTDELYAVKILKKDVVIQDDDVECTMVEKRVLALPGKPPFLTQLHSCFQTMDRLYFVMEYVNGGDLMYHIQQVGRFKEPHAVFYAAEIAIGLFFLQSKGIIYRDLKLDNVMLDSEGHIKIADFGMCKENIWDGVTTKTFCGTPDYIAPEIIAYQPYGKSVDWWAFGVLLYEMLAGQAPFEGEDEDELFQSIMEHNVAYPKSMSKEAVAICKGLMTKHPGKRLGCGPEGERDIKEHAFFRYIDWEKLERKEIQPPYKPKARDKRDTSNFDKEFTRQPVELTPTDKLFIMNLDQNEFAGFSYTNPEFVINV

[7] = target: Protein kinase C beta type (Homo sapiens) (UniProt P05771); conditions: at 1 µM
[8] = target: Protein kinase C eta type (Homo sapiens) (UniProt P24723); conditions: at 0.1 µM
Sequence of Protein kinase C eta type (Homo sapiens) (P24723 whole entry): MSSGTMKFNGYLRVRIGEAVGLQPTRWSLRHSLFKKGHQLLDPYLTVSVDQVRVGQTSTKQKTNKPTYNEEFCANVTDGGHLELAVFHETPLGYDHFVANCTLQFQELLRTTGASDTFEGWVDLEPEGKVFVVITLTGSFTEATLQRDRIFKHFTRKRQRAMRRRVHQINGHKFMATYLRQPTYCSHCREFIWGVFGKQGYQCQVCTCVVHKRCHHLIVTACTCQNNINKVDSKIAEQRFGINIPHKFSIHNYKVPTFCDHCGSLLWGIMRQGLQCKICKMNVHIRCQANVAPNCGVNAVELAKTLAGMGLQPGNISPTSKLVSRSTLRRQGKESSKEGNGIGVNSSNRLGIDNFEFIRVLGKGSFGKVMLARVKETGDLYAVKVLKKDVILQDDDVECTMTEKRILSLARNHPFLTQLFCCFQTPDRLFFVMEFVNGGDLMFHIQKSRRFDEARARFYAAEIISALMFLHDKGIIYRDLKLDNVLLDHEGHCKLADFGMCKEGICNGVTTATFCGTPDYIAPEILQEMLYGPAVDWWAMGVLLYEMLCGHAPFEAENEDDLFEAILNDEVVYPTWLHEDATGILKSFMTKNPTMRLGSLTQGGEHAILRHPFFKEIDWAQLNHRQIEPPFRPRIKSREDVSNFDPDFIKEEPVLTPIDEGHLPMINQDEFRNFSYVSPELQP

[9] = target: Protein kinase C eta type (Homo sapiens) (UniProt P24723); conditions: at 1 µM
[10] = target: Protein kinase C gamma type (Homo sapiens) (UniProt P05129); conditions: at 0.1 µM;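 note: values are mean percent inhibition of PKC gamma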

Structure (SMILES) | inhibition [1] | inhibition [2] | inhibition [3] | inhibition [4] | inhibition [5] | inhibition [6] | inhibition [7] | inhibition [8] | inhibition [9] | inhibition [10]
Nc1nccc(-c2c(-c3ccc(F)cc3)ncn2C2CCNCC2)n1 | -3.23% and 1.39% | -0.37% and 3.2% | 20.2% and 30.2% | 1.33% and 2.68% | 21.7% and 29% | 1.41% and 3.25% | 17.9% and 21.4% | -2.01% and 0.32% | 0.29% and 1.78% | -1.71% and 0.92%
Cc1nnc(-c2cccc(-c3ccc(C(=O)NCC4CC4)cc3)c2)o1 | 2.18% | 1.83% | 2.07% | 0.65% | 1.45% | 2.27% | 3.52% | 3.46% | 6.75% | 1.76%
CS(=O)(=O)Nc1ccc(-c2ccc3c(NC(=O)C4CC4)n[nH]c3c2)cc1 | 2.46% | 1.42% | 1.85% | 1.17% | 1.78% | -0.7% | 0.21% | 4.05% | 1.11% | 2.49%
COc1cc(N2CCN(C(C)C)CC2)ccc1Nc1nc(Nc2cccc3ncccc23)c2cc[nH]c2n1 | -0.4% | 0.01% | 0.68% | -0.39% | 1.71% | -0.38% | 2.34% | -2.11% | -3.36% | -0.77%
CNC(=O)c1ncccc1Nc1nc(Nc2cc3c(cc2OC)CCCN3C(=O)CN(C)C)nc2[nH]ccc12 | 3.18% | 1.72% | 2.56% | 1.68% | 10.7% | 1.41% | 1.37% | 2.78% | 1.52% | 5.68%
COc1cc(N2CCN(C(C)C)CC2)ccc1Nc1nc(Nc2cccc(F)c2C(=O)O)c2cc[nH]c2n1 | 2.24% | 1.49% | 2.03% | 1.38% | 2.23% | -0.07% | 3.07% | 2.71% | 4.16% | 1.77%
O=C1Nc2ccccc2/C1=C1\CCc2cc(O)ccc21 | 15.1% | 2.16% | 4.57% | 1.24% | 2.87% | 0.69% | 1.16% | 2.22% | 3.7% | 2.96%
O=C(O[C@H]1CN[C@H](C#Cc2cc3ncnc(Nc4ccc5c(ccn5Cc5cc(F)ccc5F)c4)c3s2)C1)N1CCOCC1 | 2.16% | 1.86% | 1.48% | 0.78% | 2.63% | 1.59% | 1.27% | 5.63% | 3.54% | 1.38%
COc1ccc(-c2nn3ncccc3c2-c2ccnc(Nc3ccc(F)c(F)c3)n2)cc1 | 0.91% | 1.99% | 3.24% | 0.39% | 1.74% | 1.53% | 5.16% | 1.15% | 7.16% | 4.72%
CS(=O)(=O)Nc1ccc(-c2cc(-c3ccccc3)cc(C(N)=O)c2N)cc1 | -0.56% | 0.69% | -0.07% | 0.46% | 1.59% | -0.05% | -0.92% | 1.6% | 1.53% | 1.15%
CCS(=O)(=O)c1ccc(OC)c(Nc2ncc(-c3cccc(C(C)=O)c3)o2)c1 | 0.17% | 1.47% | 1.88% | 0.74% | 0.95% | -0.44% | 3.77% | 3.76% | 3.11% | 2.68%
Cn1c(-c2nonc2N)nc2cnccc21 | 4.21% | 2.05% | 6.79% | 0.48% | 2.7% | 7.33% | 36.2% | 6.3% | 29.4% | 1.7%
Nc1nonc1-c1nc2cnccc2n1C1CC1 | 2.07% and 2.38% | 5.45% and 2.09% | 36.2% and 35.9% | 1.78% and -0.98% | 15.7% and 16.9% | 45% and 47.9% | 68.3% and 74.8% | 45.9% and 49.3% | 88.8% and 90.8% | 3.3% and 3.29%
CN1CCN(Cc2ccc(-c3cc4ncnc(Nc5ccc(OCc6cccc(F)c6)c(Cl)c5)c4s3)o2)CC1 | 14.8% and 0.07% | 1.2% and 3.28% | 5.56% and 3.03% | 0.64% and 0.88% | 1.87% and 2.52% | -1.25% and 0.04% | 0.12% and 3.28% | 4.86% and 6.13% | 3.75% and 6.04% | 0.69% and 2.55%
CNC(=O)c1sc(-n2cnc3cc(OC)c(OC)cc32)cc1OCc1ccccc1C(F)(F)F | 1.81% | 2.01% | 2.29% | 0.09% | 0.93% | 1.29% | -0.63% | 3.69% | 1.55% | 5.06%
CCCNc1cccc(-n2ncc3c(N/N=C/c4ccncc4)ncnc32)c1 | 1.19% | 1.59% | 3.62% | 0.98% | 1.45% | 1.35% | 5.99% | 2.17% | 2.92% | 1.35%

Structure (SMILES) | inhibition [1] | inhibition [2] | inhibition [3] | inhibition [4] | inhibition [5] | inhibition [6] | inhibition [7] | inhibition [8] | inhibition [9] | inhibition [10]
CC1=C(C(=O)Nc2ccc3[nH]ncc3c2)C(c2ccc(F)cc2)N=C(c2ccc(C(F)(F)F)nc2)N1 (stereo not given) | 2.62% | 3.58% | 20.9% | 1.25% | 2.09% | 0.07% | -0.53% | 2.89% | 2.1% | 0.54%
COc1ccc2ncn(-c3cc(O[C@H](C)c4ccccc4C(F)(F)F)c(C(N)=O)s3)c2c1 | 0.59% | 0.69% | 0.52% | 0.07% | 0.04% | 0.44% | 1.04% | 1.89% | 1.45% | -2.52%
CS(=O)(=O)CCNCc1ccoc1-c1ccc2ncnc(Nc3ccc(OCc4ccccc4)cc3)c2c1 | 1.23% | 1.55% | 1.02% | -0.16% | 0.23% | -0.13% | -4.5% | 1.81% | -0.91% | 0.57%
Nc1ncnc2occ(-c3ccc(NC(=O)Nc4cc(C(F)(F)F)ccc4F)cc3)c12 | 2.41% and -0.72% | 0.57% and -0.25% | 1.31% and -1.17% | 0.16% and -0.04% | 0.52% and -0.37% | 1.05% and -0.26% | 1.13% and 0.29% | 1.5% and 0.01% | 1.23% and -2.29% | -0.11% and -2.32%
Fc1cccc(COc2ccc(Nc3ncncc3C#Cc3ccccc3)cc2Cl)c1 | 3.09% | 2.03% | 2.57% | 1.03% | 1.01% | 1.01% | 4.8% | 0.23% | 4.62% | 3.66%
COc1ccccc1-c1cc(/C=C2\C(=O)Nc3ncc(Br)cc32)cc(Br)c1O | 2.09% | 1.83% | 1.05% | 0.82% | 1.73% | -0.31% | 0.26% | 2.06% | 1.62% | -0.61%
CN(C)CCNC(=O)Nc1ccc(N(C)c2ccnc(Nc3ccc(CS(C)(=O)=O)cc3)n2)cc1 | 2.36% | 2.31% | 5.69% | 1.06% | 1.51% | -0.61% | 0.12% | 5.94% | -2.33% | 2.25%
CNC(=O)c1cncc(/C=C/c2ccccc2C)c1 | 2.42% | 4.12% | 3.53% | 0.63% | 1.68% | 1.31% | 5.47% | 4.83% | 5.78% | -2.58%
c1ccc(-c2n[nH]cc2-c2ccnc(-c3ccc(OCCn4ccnc4)cc3)c2)nc1 | 0.22% | 0.39% | 4.32% | 0.35% | 0.47% | 0.31% | 0.68% | -2.29% | -0.53% | 0.17%
COc1c(C(N)=O)cc(-c2ccc(Cl)cc2)cc1-c1ccc(S(N)(=O)=O)cc1 | 1.2% | 3.03% | 4.3% | 0.59% | 1.5% | 0.62% | 3.84% | 1.17% | 5.18% | 1.45%
O=C(O[C@H]1CN[C@H](C#Cc2cc3ncnc(Nc4ccc(OCc5cccc(F)c5)c(Cl)c4)c3s2)C1)N1CCOCC1 | 0.08% | 2.39% | 3.33% | 0.97% | -4.52% | 1.43% | 2.48% | 2.88% | 5.07% | 4.27%
Cc1cc(O)cc(C)c1/C=C/c1cncc(C(=O)OC(C)(C)C)c1 | 1.42% | 1.82% | 3.63% | 0.14% | 0.77% | 0.46% | -1.03% | -1.29% | 3.71% | 3.91%
COc1ccc(Nc2ncc(-c3ccccc3)o2)cc1OC | 2.22% | 0.2% | 1.87% | 1.08% | 4.51% | -0.02% | 3.24% | 0.42% | -1.25% | 0.58%
O=C(Nc1n[nH]c2nnc(-c3cccnc3)cc12)C1CC1 | -0.25% | -0.44% | 0.38% | -0.19% | 2.33% | -0.7% | 0.6% | -1.43% | 2.91% | -0.5%
NS(=O)(=O)c1ccc(N/N=C2\C(=O)Nc3cccc(CCc4ccncc4)c32)cc1 | 6.76% | 1.41% | 1.07% | 0.11% | 0.43% | -0.59% | -0.96% | -1.41% | 1.16% | -0.97%
